Screens deposited in PubChem BioAssay by DiRusso Lab, Biochemistry Department, University of Nebraska.
Shown is part of a subset that was picked to be rich in hits.
Chlamy TAG – increases triacylglycerol in Chlamydomonas reinhardtii. calls only at 10 µM (by protocol). Chlamydomonas reinhardtii TAG, Nile Red fluorescence, 72 h. actives 0.84% (n = 44,000); call rule not given here;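 also: hits raise Nile Red signal meaning more stored TAG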
Numbers without * were called inactive; i = inactive; + = active, no number.

SMILES	Chlamy TAG
COc1cc(NC(=O)c2ccccc2F)c(OC)cc1NC(=O)c1ccccc1	i
COc1ccc(S(=O)(=O)N(CC(=O)Nc2ccccc2F)c2cc(C)cc(C)c2)cc1OC	i
COc1ccc(NS(=O)(=O)c2cc(C(=O)Nc3ccc(C(=O)O)cc3)ccc2C)cc1	i
O=C(Nc1cccc(Cl)c1)c1ccc(N2CCOCC2)c([N+](=O)[O-])c1	i
O=C(Nc1ccc2c(c1)OCO2)c1ccc2c(c1)OCO2	i
COc1cc(C)c(S(=O)(=O)NCCN2CCOCC2)cc1C	i
C1=CC2CC1CC2CN1CCN(Cc2ccco2)CC1 (stereo not given)	+
COc1ccc(CN2CCN(CC3CC4C=CC3C4)CC2)cc1OC (stereo not given)	+
COc1ccc(C(=O)Nc2cc(C)cc(C)c2O)cc1OC	i
C=CCc1cccc(C)c1OCCCN1CCN(C)CC1	+
Cc1nc(Nc2ccc(O)cc2)nc(Nc2ccc(O)cc2)c1[N+](=O)[O-]	i
COc1ccc(CN2CCN(C/C=C/c3ccccc3)CC2)c(O)c1	i
CC1(C)CC(NC(=O)CC(c2ccccc2)c2ccccc2)CC(C)(C)N1	i
COc1ccc(Cl)cc1-n1c(C)cc(C=O)c1C	i
O=C(CSc1nnc(-c2cccc(Br)c2)o1)c1ccccc1	i
CCc1cccc(OCC(=O)Nc2cc(OC)c(OC)cc2C(=O)O)c1	+
c1ccc(CN2CCC(N3CCN(C4CC5CCC4C5)CC3)CC2)cc1 (stereo not given)	+
O=[N+]([O-])c1ccc(O)c(CN2CCOCC2)c1	i
COc1ccc(OC)c(NC(=O)CN(c2ccccc2)S(=O)(=O)c2ccc(Cl)cc2)c1	i
COc1ccccc1N1CCN(C2CCN(Cc3cccc(Cl)c3)CC2)CC1	+
COc1ccc(N(CC(=O)O)S(=O)(=O)c2ccc(NC(C)=O)cc2)cc1	i
O=[N+]([O-])c1ccccc1CNC1CCCC1	i
O=C(Nc1cccc(Br)c1)c1ccc2nccnc2c1	i
O=[N+]([O-])c1ccc(CN2CCN(c3ncccn3)CC2)cc1	i
C=CCn1c(SCC(=O)O)nc2sc3c(c2c1=O)CCCC3	i
SMILES	Chlamy TAG
COc1cc(OC)c(OC)cc1CN1CCN(c2cc(C)ccc2C)CC1	i
O=C1CC(N2CCC(C(O)(c3ccccc3)c3ccccc3)CC2)C(=O)N1c1ccc(F)cc1 (stereo not given)	+
Cc1nnc(N2C(=O)C(O)=C(C(=O)c3ccco3)C2c2cccc(Oc3ccccc3)c2)s1 (stereo not given)	i
O=C(CN1CCOCC1)NC12CC3CC(CC(C3)C1)C2	i
Cc1ccc2nc(/C(C#N)=C/c3ccc4c(c3)OCO4)[nH]c2c1	i
COc1ccc(S(=O)(=O)N(CC(=O)N2CCCC2)c2cc(C)cc(C)c2)cc1OC	i
CCOc1ccc(C2=CSC3=NCCN23)cc1	+
O=C(Nc1c(C(=O)Nc2cccnc2)cnn1-c1ccccc1)c1ccccc1	i
O=C(O)CC(=O)NC12CC3CC(CC(C3)C1)C2	i
c1ccc(CN2CCN(Cc3ccc4c(c3)OCO4)CC2)nc1	i
Clc1ccc(CN2CCOCC2)cc1Cl	i
O=C(NCCc1ccccc1)C1CCN(Cc2ccccc2Cl)CC1	i
CCOC(CC)c1ccc2c(c1)OCCO2 (stereo not given)	i
CCN(CC)CC#Cc1ccc(C#CCN(CC)CC)cc1	+
O=C(COc1ccccc1)N1CCN(c2ccc([N+](=O)[O-])c(NCCc3ccccc3)c2)CC1	i
COc1ccc(S(=O)(=O)NCCC(=O)O)cc1	i
COc1ccc(C2=CC(c3ccc(Cl)cc3)n3ncnc3N2)cc1OC (stereo not given)	i
O=Cc1ccc(OCc2ccc(C(=O)O)cc2)c(Br)c1	i
COc1cc(C(=O)N2CCN(Cc3ccccc3F)CC2)cc(OC)c1OC	i
O=[N+]([O-])c1ccc(C(O)CN2CCc3ccccc32)cc1 (stereo not given)	i
CCOc1cccc(OCCN2CCOCC2)c1	i
COc1ccc(CN2CCN(Cc3ccc(SC)cc3)CC2)c(OC)c1OC	i
COc1cccc(CN(C)C2CCN(C)CC2)c1	i
Cc1cc(C)cc(NC(=O)c2ccc(Cl)cc2)c1	i
c1ccc(CN2CCN(CCOCCOc3ccccc3)CC2)cc1	i
SMILES	Chlamy TAG
Cc1cc(C)c(S(=O)(=O)N2CCN(C)CC2)cc1Br	+
Clc1ccc(CN2CCCCCCC2)cc1	i
Oc1ccc(Br)cc1CN1CCC(N2CCOCC2)CC1	+
Cc1ccc(C(=O)NCC(O)c2ccccc2)cc1 (stereo not given)	i
O=[N+]([O-])c1ccc(N2CCN(Cc3ccncc3)CC2)cc1	i
O=C1c2ccccc2S(=O)(=O)N1CCCCOc1ccc(Cl)cc1	i
CC(C)(C)c1ccc(OCCCCN2CCOCC2)cc1	+
COc1ccc(CC(=O)NCc2ccc(F)cc2)cc1OC	i
CCCC(=O)Nc1ccc(NC(=O)c2ccc(Br)cc2)cc1	i
COc1cc(OC)c(OC)cc1CN1CCC(N2CCN(c3ccccc3OC)CC2)CC1	i
O=C(Nc1ccc(Br)cc1)c1ccccc1Cl	+
CCOc1ccc(NC(=O)CN(c2cc(Cl)ccc2Cl)S(C)(=O)=O)cc1	i
Clc1cc(Br)ccc1OCCN1CCOCC1	i
C=CCc1cc(Cl)ccc1OCCN1CCN(C)CC1	+
COc1cc(OC)cc(C(=O)Nc2cc(-c3nc4ccccc4o3)ccc2C)c1	i
O=C(CO)Nc1nc(-c2ccc(Br)cc2)cs1	i
COc1ccc(OC)c(NC(=O)c2ccco2)c1	i
